# Test results taken from publication PMC5540273 (PLoS ONE, 2017).
# Read-outs that look alike come from different tables or passages of the source.
# Legend:
# Conditions in all cases: n = 1
# [1] = test system: TAOK3
# [2] = test system: TBK1
# [3] = test system: TEC
# [4] = test system: TESK1
# [5] = test system: TGFBR2
# [6] = test system: TIE1
# [7] = test system: T1, TIE2
# T1 construct: gene TEK
# [8] = test system: TLK1
# [9] = test system: TLK2
# [10] = test system: TNIK
# [11] = test system: TNK1
# [12] = test system: TNK2
# [13] = test system: TNNI3K
# [14] = test system: T2, TRKA
# T2 construct: gene NTRK1
# [15] = test system: TRKB
# [16] = test system: T3, TRKC
# T3 construct: gene NTRK3
# [17] = test system: TRPM6
# [18] = test system: TSSK1B
# [19] = test system: TSSK3
# [20] = test system: TGFBR1
# [21] = concentration: 1 μM, replicates: in singlicate
# 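Further: KINOMEscan kinase panel screen.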
smiles,measurement,setting,value
COc1ccc2nc(-c3cccc(C)n3)nc(Nc3ccncc3)c2c1 [GSK204919],%Inh,[1]; [21],0%
same,%Inh,[2]; [21],3%
same,%Inh,[3]; [21],8%
same,%Inh,[4]; [21],26%
same,%Inh,[5]; [21],10%
same,%Inh,[6]; [21],9%
same,%Inh,[7]; [21],0%
same,%Inh,[8]; [21],0%
same,%Inh,[9]; [21],0%
same,%Inh,[10]; [21],9%
same,%Inh,[11]; [21],0%
same,%Inh,[12]; [21],15%
same,%Inh,[13]; [21],16%
same,%Inh,[14]; [21],0%
same,%Inh,[15]; [21],0%
same,%Inh,[16]; [21],0%
same,%Inh,[17]; [21],0%
same,%Inh,[18]; [21],0%
same,%Inh,[19]; [21],14%
Nc1ncnc2[nH]c(-c3ccccc3)nc12 [AH5015],%Inh,[1]; [21],9%
same,%Inh,[2]; [21],10%
same,%Inh,[3]; [21],28%
same,%Inh,[4]; [21],30%
same,%Inh,[20]; [21],10%
same,%Inh,[5]; [21],9%
same,%Inh,[6]; [21],38%
same,%Inh,[7]; [21],0%
same,%Inh,[8]; [21],0%
same,%Inh,[9]; [21],0%
same,%Inh,[10]; [21],1%
same,%Inh,[11]; [21],0%
same,%Inh,[12]; [21],24%
same,%Inh,[13]; [21],11%
same,%Inh,[14]; [21],0%
same,%Inh,[15]; [21],45%
same,%Inh,[16]; [21],26%
same,%Inh,[17]; [21],4%
same,%Inh,[18]; [21],9%
same,%Inh,[19]; [21],7%
CC1=C(C(=O)Nc2cc3cn[nH]c3cc2F)C(c2ccc(C(F)(F)F)cc2)CC(=O)N1 (stereo not shown) [GSK429286],%Inh,[1]; [21],0%
same,%Inh,[2]; [21],4%
same,%Inh,[3]; [21],18%
same,%Inh,[4]; [21],30%
same,%Inh,[20]; [21],0%
same,%Inh,[5]; [21],0%
same,%Inh,[6]; [21],12%
same,%Inh,[7]; [21],0%
same,%Inh,[8]; [21],10%
same,%Inh,[9]; [21],0%
same,%Inh,[10]; [21],0%
same,%Inh,[11]; [21],0%
same,%Inh,[12]; [21],15%
same,%Inh,[13]; [21],3%
same,%Inh,[14]; [21],0%
same,%Inh,[15]; [21],0%
same,%Inh,[16]; [21],0%
same,%Inh,[17]; [21],0%
same,%Inh,[18]; [21],13%
same,%Inh,[19]; [21],14%
Cc1ccc(NC(=O)Nc2cccc(C(F)(F)F)c2)cc1 [GSK955403],%Inh,[1]; 1 µM,0%
same,%Inh,[2]; 1 µM,33%
same,%Inh,[3]; 1 µM,7%
same,%Inh,[4]; 1 µM,36%
same,%Inh,[20]; 1 µM,6%
same,%Inh,[5]; 1 µM,0%
same,%Inh,[6]; 1 µM,13%
same,%Inh,[7]; 1 µM,38%
same,%Inh,[8]; 1 µM,20%
same,%Inh,[9]; 1 µM,3%
same,%Inh,[10]; 1 µM,3%
same,%Inh,[11]; 1 µM,17%
same,%Inh,[12]; 1 µM,2%
same,%Inh,[13]; 1 µM,0%
same,%Inh,[14]; 1 µM,0%
same,%Inh,[15]; 1 µM,0%
same,%Inh,[16]; 1 µM,0%
same,%Inh,[17]; 1 µM,0%
same,%Inh,[18]; 1 µM,0%
same,%Inh,[19]; 1 µM,8%
Fc1cc(Cl)ccc1Nc1ccnc2cc(I)ccc12 [GW551191],%Inh,[1]; [21],0%
same,%Inh,[2]; [21],11%
same,%Inh,[3]; [21],22%
same,%Inh,[4]; [21],12%
same,%Inh,[20]; [21],17%
same,%Inh,[5]; [21],50%
same,%Inh,[6]; [21],0%
same,%Inh,[7]; [21],0%
same,%Inh,[8]; [21],21%
same,%Inh,[9]; [21],0%
same,%Inh,[10]; [21],31%
same,%Inh,[11]; [21],6%
same,%Inh,[12]; [21],10%
same,%Inh,[13]; [21],15%
same,%Inh,[14]; [21],0%
same,%Inh,[15]; [21],37%
same,%Inh,[16]; [21],24%
same,%Inh,[17]; [21],0%
same,%Inh,[18]; [21],32%
same,%Inh,[19]; [21],3%
Cc1cccc(-c2cc(Nc3ccncc3)c3ccccc3n2)n1 [GSK223675],%Inh,[1]; [21],0%
same,%Inh,[2]; [21],28%
same,%Inh,[3]; [21],0%
same,%Inh,[4]; [21],63%
same,%Inh,[5]; [21],0%
same,%Inh,[6]; [21],0%
same,%Inh,[7]; [21],0%
same,%Inh,[8]; [21],21%
same,%Inh,[9]; [21],0%
same,%Inh,[10]; [21],0%
same,%Inh,[11]; [21],0%
same,%Inh,[12]; [21],0%
same,%Inh,[13]; [21],0%
same,%Inh,[14]; [21],0%
same,%Inh,[15]; [21],0%
same,%Inh,[16]; [21],0%
same,%Inh,[17]; [21],0%
same,%Inh,[18]; [21],0%
same,%Inh,[19]; [21],11%
C[C@@H]1CCCCN1c1cc(-c2ccc3c(N)n[nH]c3c2)nc(N)n1 [GSK2258759],%Inh,[1]; [21],0%
same,%Inh,[2]; [21],24%
same,%Inh,[3]; [21],0%
same,%Inh,[4]; [21],0%
same,%Inh,[5]; [21],0%
same,%Inh,[6]; [21],0%
same,%Inh,[7]; [21],0%
same,%Inh,[8]; [21],23%
same,%Inh,[9]; [21],4%
same,%Inh,[10]; [21],0%
same,%Inh,[11]; [21],0%
same,%Inh,[12]; [21],18%
same,%Inh,[13]; [21],0%
same,%Inh,[14]; [21],0%
same,%Inh,[15]; [21],0%
same,%Inh,[16]; [21],0%
same,%Inh,[17]; [21],16%
same,%Inh,[18]; [21],0%
same,%Inh,[19]; [21],2%
CN1C(=O)C(Nc2ccc(Cl)c(C(=O)O)c2)=C(c2ccc(Cl)cc2)C1=O [SB-404290],%Inh,[1]; [21],19%
same,%Inh,[2]; [21],27%
same,%Inh,[3]; [21],0%
same,%Inh,[4]; [21],0%
same,%Inh,[20]; [21],0%
same,%Inh,[5]; [21],0%
same,%Inh,[6]; [21],0%
same,%Inh,[7]; [21],14%
same,%Inh,[8]; [21],0%
same,%Inh,[9]; [21],0%
same,%Inh,[10]; [21],13%
same,%Inh,[11]; [21],13%
same,%Inh,[12]; [21],0%
same,%Inh,[13]; [21],0%
same,%Inh,[14]; [21],0%
same,%Inh,[15]; [21],0%
same,%Inh,[16]; [21],22%
same,%Inh,[17]; [21],10%
same,%Inh,[18]; [21],0%
same,%Inh,[19]; [21],0%
